# Activity calls are given as the source filed them.
# How the values were obtained:
# [1] = test system: Human papillomavirus type 1a protein E7 (residues 44-93); test: small molecules binding HPV E7 44-93 – biochemical, small-molecule microarray, residues 44-93, 635 nm fluorescence, primary screen (AID 1108); details: fluorescence 635 nm, higher = more signal;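 also: E7 fragment applied at 1 µg/mL in TBST for 1 h at 4 C; score combines spot fluorescence with its signal to noise ratio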
# [2] = hepatitis C replication reporter changes, two-sided – Huh7 cells, luciferase reporter, HCV replication inhibitor project, primary screen (AID 1109); details: Huh7 HCV replicon luciferase reporter, 48 h; higher = more signal;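 also: huh7 hepatoma cells harbouring a luciferase neomycin HCV replicon reporter; luciferase luminescence as measure of HCV replicon replication; test concentration not given here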
# [3] = molecular target: Left-right determination factor 2 (Homo sapiens) (UniProt O00292); test: small molecules binding LEFTY2 protein – biochemical, small-molecule microarray, 635 nm fluorescence scan, primary screen (AID 1110); details: higher = more signal
# [4] = molecular target: Calmodulin-1 (Homo sapiens) (UniProt P0DP23); test: small molecules binding calmodulin-1 with EGTA – biochemical, small-molecule microarray, Cy5-labelled CALM1, profiling panel (AID 1111); details: Cy5-CALM1 binding fluorescence, higher = more signal;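 also: labelled calmodulin applied in Tris saline Tween buffer holding calcium plus EGTA and DTT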
# [5] = molecular target: Calmodulin-1 (Homo sapiens) (UniProt P0DP23); test: small molecules binding Ca-loaded calmodulin-1 – biochemical, small-molecule microarray, Cy5-labelled CALM1, plus calcium, artefact control for SMM control-protein annotation, profiling panel (AID 1112); details: Cy5-CALM1 binding fluorescence, higher = more signal;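 also: score merges spot fluorescence with signal to noise from triplicate slides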
# [6] = probe aWnt5a binding to arrayed compounds – biochemical, biotinylated probe, 635/667 nm fluorescence, primary screen (AID 1113); details: small-molecule microarray, higher = more signal;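 also: score merges 667 nm fluorescence intensity with signal-to-noise per printed feature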
# [7] = probe aShh binding to arrayed compounds – biochemical, biotinylated probe, 635/667 nm fluorescence, primary screen (AID 1114); details: small-molecule microarray, higher = more signal;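 also: probe is biotin-labelled aShh protein from a stem cell growth factor screen; measures binding of labelled protein to compounds printed on the slide; score merges feature fluorescence at 667 nm with signal-to-noise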
# [8] = probe aNog binding to arrayed compounds – biochemical, biotinylated probe, 635/667 nm fluorescence, primary screen (AID 1115); details: small-molecule microarray, higher = more signal;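 also: probe is biotinylated aNog protein used at 0.15 µg/mL for 1 h at 4 C; z-score combines 667 nm fluorescence of each spot with its signal to noise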
# [9] = molecular target: Torsin-1A-interacting protein 1 (Homo sapiens) (UniProt Q5JTV8); test: compound microarray binding of lysate hLAP1 – cell lysate, small-molecule microarray, COS7 lysate, 635/667 nm fluorescence, primary screen (AID 1116); details: 635 nm fluorescence, higher = more signal
# [10] = molecular target: Alpha-bungarotoxin (Bungarus multicinctus) (UniProt P60615); test: compounds binding labelled alpha-BTX control protein – biochemical, small-molecule microarray, Alexa647 label, 635/667 nm fluorescence, artefact control for SMM control protein annotation, profiling panel (AID 1117); details: alpha-BTX-A647 binding fluorescence, higher = more signal
# Albumin (Bos taurus) = Albumin (Bos taurus) (UniProt P02769); test: compounds binding labelled BSA control protein – biochemical, small-molecule microarray, Alexa647 label, 635/667 nm fluorescence, artefact control for SMM control protein annotation, profiling panel (AID 1118); details: BSA-A647 binding, fluorescence 635 nm, higher = more signal;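 also: score merges 667 nm emission intensity and signal-to-noise per printed compound spot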
# [11] = probe aXIP binding to arrayed compounds – biochemical, NeuroSMM set, 635/667 nm fluorescence, primary screen (AID 1119); details: small-molecule microarray, higher = more signal, called active from +8 up or from −8 down;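 also: probe is the protein aXip251-270 applied at 1 µg/mL to compound-printed slides; binding of probe to printed compounds measured as 667 nm fluorescence plus signal to noise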
# [12] = probe aNOTCH3 binding on compound microarray – biochemical, small-molecule microarray, 635/667 nm fluorescence, primary screen (AID 1120); details: higher = more signal;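 also: probe is a biotin-tagged antibody raised against NOTCH3 rather than NOTCH3 protein; score merges spot fluorescence near 667 nm with spot signal to noise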
# [13] = probe aNOTCH2 binding on compound microarray – biochemical, small-molecule microarray, 635/667 nm fluorescence, primary screen (AID 1121); details: higher = more signal;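 also: score merges feature fluorescence read at 667 nm with its signal to noise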
# [14] = molecular target: Carbonic anhydrase 2 (Homo sapiens) (UniProt P00918); test: compounds binding carbonic anhydrase 2 – biochemical, small-molecule microarray, Alexa647-labelled CAII, profiling panel (AID 1122); details: CAII-A647 binding fluorescence, higher = more signal
# [15] = COS7 lysate on small-molecule microarray, probe aHis, 635 nm (AID 1123); details: COS7 cell lysate, fluorescence, higher = more signal;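 also: z-score combines 667nm fluorescence intensity with signal-to-noise per printed compound spot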
# [16] = probe aLAP1 signal on lysate-treated microarray – cell lysate, small-molecule microarray, COS7 lysate, primary screen (AID 1124); details: probe aLAP1, fluorescence, higher = more signal;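 also: lysate comes from COS7 cells expressing LAP1 and is applied at 0.3 µg/mL; score merges spot fluorescence near 667 nm with signal-to-noise over triplicate slides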
# Sam68 (KHDRBS1) = test: compounds binding KHDRBS1 protein – biochemical, small-molecule microarray, 635 nm fluorescence, primary screen (AID 1125); details: higher = more signal;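 also: score merges 667 nm channel intensity with signal to noise over triplicate slides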
# [17] = test system: Chordin-like protein 2 (CHRDL2); test: compounds binding chordin-like 2 – biochemical, small-molecule microarray, 635 nm fluorescence, primary screen (AID 1126); details: fluorescence 635 nm, higher = more signal;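 also: printed compound slides probed with Chrdl2 protein at 4 µg/mL for 1 h at 4 C; score merges 667 nm emission intensity with signal to noise over three replicate slides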
# [18] = molecular target: Concanavalin-A (Canavalia ensiformis) (UniProt P02866); test: compounds binding concanavalin A lectin – biochemical, small-molecule microarray, Alexa647 label, 635 nm, artefact control for SMM control protein annotation, primary screen (AID 1127); details: ConA-A647 binding fluorescence, higher = more signal;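 also: z combines 667 nm emission intensity with signal-to-noise across three replicate slides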
# Concanavalin-A (Canavalia ensiformis), sequence (P02866 whole entry, looked up): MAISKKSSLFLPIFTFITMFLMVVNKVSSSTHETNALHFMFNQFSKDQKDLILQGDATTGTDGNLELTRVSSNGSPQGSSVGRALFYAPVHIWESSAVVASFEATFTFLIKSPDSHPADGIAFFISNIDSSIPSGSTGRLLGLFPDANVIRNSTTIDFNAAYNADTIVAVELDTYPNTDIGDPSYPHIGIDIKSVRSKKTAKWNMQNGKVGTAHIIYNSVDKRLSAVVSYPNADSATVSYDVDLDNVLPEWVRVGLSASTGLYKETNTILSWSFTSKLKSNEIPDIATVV
# Albumin (Bos taurus), sequence (P02769 whole entry, looked up): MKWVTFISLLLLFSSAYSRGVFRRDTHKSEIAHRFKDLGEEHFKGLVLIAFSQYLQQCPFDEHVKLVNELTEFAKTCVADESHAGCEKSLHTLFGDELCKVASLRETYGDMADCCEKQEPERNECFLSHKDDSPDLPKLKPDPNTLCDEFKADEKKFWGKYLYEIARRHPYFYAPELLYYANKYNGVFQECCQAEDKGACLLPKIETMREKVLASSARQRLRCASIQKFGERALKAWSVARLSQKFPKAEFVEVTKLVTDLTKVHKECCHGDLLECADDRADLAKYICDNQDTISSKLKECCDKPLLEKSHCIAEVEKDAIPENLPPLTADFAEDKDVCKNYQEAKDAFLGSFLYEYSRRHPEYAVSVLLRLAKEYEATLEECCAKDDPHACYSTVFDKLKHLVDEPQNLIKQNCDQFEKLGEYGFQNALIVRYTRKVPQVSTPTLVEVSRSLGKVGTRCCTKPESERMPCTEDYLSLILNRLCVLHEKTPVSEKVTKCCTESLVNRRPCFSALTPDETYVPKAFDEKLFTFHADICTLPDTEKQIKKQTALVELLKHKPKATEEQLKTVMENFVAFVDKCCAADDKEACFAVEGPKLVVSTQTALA
# Torsin-1A-interacting protein 1 (Homo sapiens), sequence (Q5JTV8 whole entry, looked up): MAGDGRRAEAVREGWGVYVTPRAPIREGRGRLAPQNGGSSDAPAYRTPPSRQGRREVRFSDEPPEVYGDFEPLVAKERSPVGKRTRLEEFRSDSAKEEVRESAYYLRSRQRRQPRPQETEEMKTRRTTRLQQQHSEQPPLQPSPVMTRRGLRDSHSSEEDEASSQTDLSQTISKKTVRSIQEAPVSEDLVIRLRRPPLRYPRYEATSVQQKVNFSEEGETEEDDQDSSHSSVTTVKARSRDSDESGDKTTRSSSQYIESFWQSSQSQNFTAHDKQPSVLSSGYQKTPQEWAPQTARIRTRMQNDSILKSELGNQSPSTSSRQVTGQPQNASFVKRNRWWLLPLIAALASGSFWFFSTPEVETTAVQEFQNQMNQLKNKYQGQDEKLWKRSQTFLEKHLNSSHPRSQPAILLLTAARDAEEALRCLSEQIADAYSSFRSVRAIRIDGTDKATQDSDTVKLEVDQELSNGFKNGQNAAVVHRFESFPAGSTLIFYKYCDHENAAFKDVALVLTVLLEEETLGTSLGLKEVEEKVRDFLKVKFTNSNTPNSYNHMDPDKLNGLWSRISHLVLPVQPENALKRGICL
# Left-right determination factor 2 (Homo sapiens), sequence (O00292 whole entry, looked up): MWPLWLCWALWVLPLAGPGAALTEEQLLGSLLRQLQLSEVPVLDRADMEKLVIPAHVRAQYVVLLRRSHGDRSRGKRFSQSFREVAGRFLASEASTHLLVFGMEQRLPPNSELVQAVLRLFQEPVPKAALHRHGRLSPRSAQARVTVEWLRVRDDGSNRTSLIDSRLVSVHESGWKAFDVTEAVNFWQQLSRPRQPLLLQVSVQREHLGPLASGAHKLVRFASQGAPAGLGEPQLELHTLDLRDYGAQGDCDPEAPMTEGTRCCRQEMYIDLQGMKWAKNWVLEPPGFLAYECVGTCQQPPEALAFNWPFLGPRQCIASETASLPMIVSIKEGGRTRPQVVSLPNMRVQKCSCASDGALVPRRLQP
# Alpha-bungarotoxin (Bungarus multicinctus), sequence (P60615 whole entry, looked up): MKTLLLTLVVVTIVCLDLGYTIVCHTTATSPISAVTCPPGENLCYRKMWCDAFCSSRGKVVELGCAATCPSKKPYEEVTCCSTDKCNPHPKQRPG
SMILES,composite z-score [1],z-score [2],composite z-score [3],composite z-score [4],composite z-score [5],composite z-score [6],composite z-score [7],composite z-score [8],composite z-score [9],composite z-score [10],composite z-score (Albumin (Bos taurus)),composite Z-score [11],composite z-score [12],composite z-score [13],composite z-score [14],composite z-score [15],composite z-score [16],composite z-score (Sam68 (KHDRBS1)),composite z-score [17],composite z-score [18]
C=CCC(OC(C)=O)[C@@H]1[C@@H](N(Cc2cccc3ccccc23)C(=O)c2cccc3ccccc23)c2cc(OCCCO)ccc2N1C(=O)c1ccc(-c2ccccc2)cc1 (stereo not given in full),-0.0699,-0.599,0.79,0.0898,0.766,0.0229,-0.117,-0.215,0.197,-0.574,-0.0704,-0.0014 (inactive),0.122,-0.143,0.115,0.888,-0.35,-0.159,0.25,-0.132
COc1ccc([Si](C)(C)[C@@H]2[C@@H](CCn3cc([C@H](O)c4ccccc4)nn3)O[C@]3(C(=O)N(Cc4ccc(N5CCC5=O)cc4)c4ccccc43)[C@H]2C)cc1,-0.222,-2.06,-0.309,-0.185,-0.0351,-0.217,-0.191,0.318,0.0139,-0.0352,0.0006,0.811 (inactive),-0.505,-0.0849,-0.266,0.121,-0.426,-0.323,-0.0871,0.469
Cc1ccc(S[C@]2(C(=O)NCC(F)(F)F)CC(=O)N(Cc3ccccc3)[C@@H]2c2ccc(CO)cc2I)cc1,0.503,-2.48,-0.842,-0.0153,0.517,-0.0203,-0.0362,0.358,0.349,1.36,0.132,0.184 (inactive),-0.212,-0.183,0.679,1.21,1.57,0.0687,-0.151,-0.203
COc1ccccc1CN1C(=O)c2ccccc2[C@](Cc2ccccc2I)(C(=O)NCC(F)(F)F)[C@@H]1c1ccc(CO)cc1,0.905,-1.16,-0.201,2.03,0.731,0.0559,-0.106,0.0286,1.42,1.36,0.832,-0.46 (inactive),0.073,-0.057,0.824,1.95,0.311,1.29,-1.12,1.15
CCCCN1CC=CC23O[C@@H]4/C=C\CCC(C)OC(=O)C4[C@H]2C(=O)N(C(CO)C(C)C)[C@@H]3C1=O (stereo not given in full),-0.164,-0.768,-0.406,-0.708,-0.926,-0.0403,0.186,-0.278,1.36,-0.312,0.751,0.443 (inactive),-0.126,-0.12,0.815,-0.407,1.13,-0.468,0.212,-0.409
COCCCNC(=O)[C@@]1(Cc2ccccc2N=[N+]=[N-])N=C(c2ccc(OCCCO)cc2)O[C@H]1c1ccccc1,1.41,-1.54,-0.394,0.906,-0.257,0.269,0.142,1.76,1.63,0.643,0.533,0.93 (inactive),0.0749,0.0202,0.35,1.99,1.25,1.04,0.099,0.79
COc1ccc(NC(=O)O[C@H]2[C@H](OC(=O)Nc3ccccc3)[C@@H](OC(=O)Nc3ccccc3)[C@@H](OC)O[C@@H]2CO)cc1,1.28,-3.04,0.298,1.41,-0.298,0.107,-0.0813,0.564,1.25,0.577,0.137,-0.275 (inactive),-0.0003,-0.0878,0.761,2.8,0.624,1.29,0.402,1.13
CN1C(=O)C2C=CC(C(O)c3cccc4ccccc34)N(N3CCCCC3)C2C1=O (stereo not given),0.817,-0.474,0.349,2.23,1.02,-0.027,-0.0055,1.04,2.45,1.67,0.918,0.353 (inactive),0.246,0.0502,0.586,2.75,0.59,1.31,-0.227,1.17
CC(C)(C)N1CC=CC23O[C@@H]4C=CCCOC(=O)C4[C@H]2C(=O)N(CCO)[C@@H]3C1=O (stereo not given in full),-0.282,0.361,-0.475,-0.504,-0.511,-0.0924,-0.0146,0.0417,-0.108,1.37,-0.0163,-0.391 (inactive),-0.13,0.226,0.282,-1.09,-0.155,-0.889,-0.267,-1.39
CC1=C[C@@]2(CO)C(=O)[C@]3(CO3)[C@@H]1[C@H]1[C@]2(C)C=C(CO)C(=O)[C@]12CO2,0.122,-1.61,0.351,-0.163,-0.0609,-0.0799,-0.123,-0.488,-0.312,0.242,-0.123,0.817 (inactive),0.112,-0.0795,0.497,-0.255,-0.274,0.369,0.397,0.301
COC(=O)[C@@]1(Cc2ccc(OC)cc2)[C@H]2c3cc(C(=O)N(C)C)n(Cc4ccc(Cl)c(C(F)(F)F)c4)c3C[C@H]2CN1C(=O)c1ccccc1,1.39,-2,-0.566,1.41,1.12,0.235,1.19,2.18,0.535,0.99,0.962,0.579 (inactive),0.406,0.29,0.377,2.65,0.0516,1.26,-0.763,0.952
